Experimental data as given in PubChem BioAssay (NCATS).
Records with an inconclusive call do not appear. Active and inactive are the calls of the source. Calls come from the whole dose curve; as a rule, active = well fitted inhibition curve with a large enough effect; inconclusive = small, poorly fitted or top-dose-only effect; inactive = flat fitted curve, though single readings scatter.

Tests used:
Assay in all cases: qHTS profiling for inhibitors of Plasmodium falciparum proliferation (AID 504749); note: nearly all actives have a fitted effect of over 60% in size
Conditions in all cases: P. falciparum in erythrocytes, SYBR Green DNA, 72 h; series mostly up to 28.7 µM
[1] = tested on: CP201
How it was run: (§1)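 Three-day growth assay of blood-stage parasites in erythrocytes (0.3% parasitemia, 2.5% hematocrit) at 37 C, 5% CO2, quantified by SYBR Green DNA staining after overnight detergent lysis.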

[2] = tested on: CP203
How it was run: as §1

[3] = tested on: CP211
How it was run: as §1

[4] = tested on: CP215
How it was run: as §1

[5] = tested on: CP217
How it was run: as §1

[6] = tested on: CP237
How it was run: as §1

[7] = tested on: CP238
How it was run: as §1

[8] = tested on: CP250
How it was run: as §1

[9] = tested on: CP252
How it was run: as §1

[10] = tested on: CP256
How it was run: as §1

[11] = tested on: CP260
How it was run: as §1

[12] = tested on: CP262
How it was run: as §1

[13] = tested on: CP265
How it was run: as §1

[14] = tested on: CP266
How it was run: as §1

[15] = tested on: CP268
How it was run: as §1

[16] = tested on: CP269
How it was run: as §1

[17] = tested on: CP286
How it was run: as §1

[18] = tested on: CP291
How it was run: as §1

[19] = tested on: CP297
How it was run: as §1

[20] = tested on: CP247
How it was run: as §1

Measured: Potency
Potency is the fitted concentration of half-maximal effect.

CN1C(=S)CN=C(c2ccccc2)c2cc(Cl)ccc21
not listed: [20]
inactive: all other assays above

NCC(CC(=O)O)c1ccc(Cl)cc1 (stereo not drawn)
inactive: all assays above

OCCOc1ccccc1
not listed: [2]
inactive: all other assays above

CCCC1CCCCN1 (stereo not drawn)
not listed: [3] | [8] | [14] | [20]
inactive: all other assays above

FC(F)(F)c1cccc(C2=CCN(CCc3ccc4ccccc4c3)CC2)c1
not listed: [10] | [15]
inactive: all other assays above

Nc1ccncc1
not listed: [2]
inactive: all other assays above

CCCN1CCC[C@@H]2Cc3[nH]ncc3C[C@H]21
inactive: [1] | [2] | [3] | [4] | [12] | [14] | [15] | [16] | [18] | [19]

CCN(C(C)=O)c1cccc(-c2ccnc3c(C#N)cnn23)c1
not listed: [2] | [19]
inactive: all other assays above

N[C@@H](Cc1ccc(N(CCCl)CCCl)cc1)C(=O)O
inactive: [1] | [2] | [3] | [4] | [10] | [12] | [14] | [15] | [18] | [19]

CC[N+]1(C)CCCC(OC(=O)C(O)(c2ccccc2)c2ccccc2)C1 (stereo not drawn)
not listed: [2]
inactive: all other assays above

O=P1(NCCCl)OCCCN1CCCl (stereo not drawn)
not listed: [2]
inactive: all other assays above

CC[C@@H](CO)NC(=O)[C@@H]1C=C2c3cccc4[nH]cc(c34)C[C@H]2N(C)C1
inactive: all assays above

COc1ccccc1N1CCNCC1
not listed: [11]
inactive: all other assays above

CC(C)CC(N(C)C)C1(c2ccc(Cl)cc2)CCC1 (stereo not drawn)
not listed: [2]
inactive: all other assays above

NCCc1cc(O)c(O)cc1O
not listed: [2]
inactive: all other assays above

CC1OC(C)OC(C)O1 (stereo not drawn)
not listed: [2]
inactive: all other assays above

CC(=O)[C@H]1CC[C@H]2[C@@H]3CC[C@H]4C[C@](C)(O)CC[C@]4(C)[C@H]3CC[C@]12C
not listed: [11]
inactive: all other assays above

NN=C(N)N
not listed: [2]
inactive: all other assays above

Oc1cccc2cccnc12
inactive: all assays above

Oc1ccccc1-c1ccccc1
not listed: [2]
inactive: all other assays above

Cc1ncc(CNC(=O)N(CCCl)N=O)c(N)n1
not listed: [2]
inactive: all other assays above

O=C(NC(O)C(Cl)(Cl)Cl)NC(O)C(Cl)(Cl)Cl (stereo not drawn)
not listed: [2]
inactive: all other assays above

Clc1ccc(COC(Cn2ccnc2)c2ccc(Cl)cc2Cl)cc1 (stereo not drawn)
active: [1] 15.1 µM | [2] 4.26 µM | [3] 9.53 µM | [4] 4.78 µM | [5] 2.51 µM | [6] 1.26 µM | [7] 6.31 µM | [20] 3.16 µM | [8] 5.01 µM | [9] 3.98 µM | [10] 7.08 µM | [11] 2.51 µM | [12] 4.78 µM | [13] 2.51 µM | [15] 15.1 µM | [16] 4.78 µM | [17] 3.98 µM | [18] 7.57 µM | [19] 3.79 µM

NP(N)(=O)NC(=O)c1ccc(F)cc1
not listed: [2]
inactive: all other assays above

CN1CCN(C(=O)O[C@H]2c3nccnc3C(=O)N2c2ccc(Cl)cn2)CC1
not listed: [2]
inactive: all other assays above

c1ccc2c(c1)OCC(C1=NCCN1)O2 (stereo not drawn)
not listed: [6] | [11] | [20]
inactive: all other assays above

CCOP(=S)(OCC)Oc1cc(C)nc(C(C)C)n1
inactive: all assays above

CCN(CC)CCOC(=O)C(O)(c1ccccc1)c1ccccc1
not listed: [4] | [10] | [19]
inactive: all other assays above

CCC(COC(=O)c1cc(OC)c(OC)c(OC)c1)(c1ccccc1)N(C)C (stereo not drawn)
not listed: [6]
inactive: all other assays above
